In PubChem BioAssay (EPA / NIEHS) one finds outcome and AC50 data, which are given here for 39 compounds.

Inconclusive results are not listed. Calls of active or inactive are those of the source. Rule for the calls, unless noted: active = hit-call score of the fitted dose curve at least 0.9, where 1 is the maximum; inactive = score below 0.9.

Tested on in the first experiment: not listed separately
In words: ATG_TGFb_CIS: Attagene CIS-FACTORIAL HepG2 Assay for human Transforming Growth Factor (TGF) (AID 2282967). The settings on record: HepG2 Attagene CIS TGFb reporter, mRNA transcription; actives raise or lower the signal. Put shortly:
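Transcript-level reporter readout: HepG2 transfectants, 24 h exposure, RNA to cDNA, reporter-specific PCR, fluorescent primer extension, capillary sizing against ROX standards. Gain- or loss-of-signal relative to DMSO.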
As for `CC1=NN(c2ccc(S(=O)(=O)O)cc2)C(=O)C1`, the compound was called inactive.

As for `NCc1ccco1`, the call was inactive.

`OCc1cccc(Oc2ccccc2)c1`: the call was inactive.

As for `C=C(C)C(=O)OCCOCCOCCOCCOC(=O)C(=C)C`, the call was inactive.

In the case of `c1ccc2[nH]cnc2c1`, the outcome was inactive.

With `CCCCCCCCCCCCCC(=O)OCC(O)CO` (stereo not drawn), the outcome was inactive.

For the compound `COc1ccc(CCN2CCC(Nc3nc4ccccc4n3Cc3ccc(F)cc3)CC2)cc1`, the call was inactive.

Regarding `COCCc1ccc(OCC(O)CNC(C)C)cc1` (stereo not drawn), the compound was classed as inactive.

As to `CCCC(O)C(O)CO` (stereo not drawn), the outcome was inactive.

On to `CC=Cc1ccc(OC)c(OC)c1`, for which the outcome was inactive.

In the case of `COC(=O)Nc1ccc(Cl)c(Cl)c1`, the outcome was inactive.

For the compound `Cc1occc(=O)c1OC(=O)C(C)C`, the outcome was inactive.

As to `CC(C)(C)c1ccc(C(=O)O)cc1`, the compound was classed as inactive.

For `Cc1c(Cl)cccc1[N+](=O)[O-]`, the compound was called inactive.

As for `CC(=O)c1ccccn1`, the call was inactive.

In the case of `CC(C)c1ccccc1O`, the outcome was inactive.

For `Nc1ccc(Cl)c([N+](=O)[O-])c1`, the result was inactive.

With `COC(C)(C)CCCC(C)CC=O` (stereo not drawn), the compound was classed as inactive.

Regarding `CS(=O)(=O)c1ccc(Cl)cc1`, the compound was called inactive.

Take `COc1cc(CCC(C)=O)ccc1O`: the result was inactive.

Consider `O=Cc1ccccc1S(=O)(=O)O`, for which the outcome was inactive.

As for `CCCCCCOC(=O)C(C)C`, the compound was called inactive.

For the compound `O=C1NC2NC(=O)NC2N1` (stereo not drawn), the call was inactive.

With `CC(C)CCOC(=O)c1ccccc1`, the compound was classed as inactive.

Take `COc1ccc(CCC(C)=O)cc1`: the compound was called inactive.

For the compound `COC(=O)c1cccnc1`, the outcome was inactive.

On to `COC(CC(C)CCCC(C)(C)O)OC` (stereo not drawn), for which the result was inactive.

For the compound `C[Si](C)(C)O[Si](C)(C)C`, the result was inactive.

Regarding `OC[C@H]1O[C@@H](Oc2ccc(O)cc2)[C@H](O)[C@@H](O)[C@@H]1O`, the result was inactive.

On to `CC1(C)O[C@@H]2[C@@H](CO[C@@]3(COS(N)(=O)=O)OC(C)(C)O[C@@H]23)O1`, for which the result was inactive.

Turning to `C=C(C)C(=O)OCCOCCOCCOC(=O)C(=C)C`, the call was inactive.

With `Cc1ccc(C)o1`, the outcome was inactive.

Take `CCCCCC(=O)CC`: the outcome was inactive.

As for `O=C1CCCC=CCCCCCCCCCC1`, the compound was called inactive.

For the compound `C=C(C)C(=O)OCCOC1CC2CC1C1C=CCC21` (stereo not drawn), the outcome was inactive.

Turning to `C=COCCOCCOC=C`, the compound was classed as inactive.

`CCC1(C)NC(=O)NC1=O` (stereo not drawn): the outcome was inactive.

In the case of `CCc1ccc(O)cc1`, the call was inactive.

As a reminder, the AC50 is the concentration at which the activity in the assay is half-maximal. As for `CCCCCCCCC=CCCCCCCCC1=NCCN1CCO`, the AC50 was 0.666 µM (active).

Tested on in a further experiment: not listed separately
Kind of experiment: ATG_VDRE_CIS: Attagene CIS-FACTORIAL HepG2 Assay for human Vitamin D Receptor Element (VDRE) (AID 2282968). The note with it: HepG2 VDRE cis-reporter transcription, actives raise or lower the signal. In a few lines:
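Cell-based multiplexed reporter format in human liver HepG2 cells, 24 h post-dose. Fluorescence from capillary electrophoresis of reporter cDNA gives the signal, with DMSO as negative control and baseline.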
Take `CC1=NN(c2ccc(S(=O)(=O)O)cc2)C(=O)C1`: the compound was called inactive.

As to `NCc1ccco1`, the result was inactive.

For the compound `OCc1cccc(Oc2ccccc2)c1`, the call was inactive.

Regarding `C=C(C)C(=O)OCCOCCOCCOCCOC(=O)C(=C)C`, the outcome was inactive.

In the case of `c1ccc2[nH]cnc2c1`, the result was inactive.

On to `CCCCCCCCCCCCCC(=O)OCC(O)CO` (stereo not drawn), for which the call was inactive.

As to `COc1ccc(CCN2CCC(Nc3nc4ccccc4n3Cc3ccc(F)cc3)CC2)cc1`, the compound was called inactive.

Regarding `COCCc1ccc(OCC(O)CNC(C)C)cc1` (stereo not drawn), the compound was called inactive.

For `CCCC(O)C(O)CO` (stereo not drawn), the call was inactive.

In the case of `CC=Cc1ccc(OC)c(OC)c1`, the call was inactive.

On to `COC(=O)Nc1ccc(Cl)c(Cl)c1`, for which the AC50 was 43.7 µM (active).

Take `Cc1occc(=O)c1OC(=O)C(C)C`: the result was inactive.

For `CC(C)(C)c1ccc(C(=O)O)cc1`, the call was inactive.

`Cc1c(Cl)cccc1[N+](=O)[O-]`: the compound was called inactive.

As to `CC(=O)c1ccccn1`, the compound was classed as inactive.

As to `CC(C)c1ccccc1O`, the result was inactive.

`Nc1ccc(Cl)c([N+](=O)[O-])c1`: the call was inactive.

`COC(C)(C)CCCC(C)CC=O` (stereo not drawn): the compound was called inactive.

On to `CS(=O)(=O)c1ccc(Cl)cc1`, for which the result was inactive.

On to `COc1cc(CCC(C)=O)ccc1O`, for which the compound was called inactive.

In the case of `O=Cc1ccccc1S(=O)(=O)O`, the compound was classed as inactive.

On to `CCCCCCOC(=O)C(C)C`, for which the compound was called inactive.

`O=C1NC2NC(=O)NC2N1` (stereo not drawn): the outcome was inactive.

With `CC(C)CCOC(=O)c1ccccc1`, the result was inactive.

Consider `COc1ccc(CCC(C)=O)cc1`, for which the result was inactive.

For the compound `COC(=O)c1cccnc1`, the call was inactive.

For `COC(CC(C)CCCC(C)(C)O)OC` (stereo not drawn), the result was inactive.

Consider `C[Si](C)(C)O[Si](C)(C)C`, for which the compound was classed as inactive.

Regarding `OC[C@H]1O[C@@H](Oc2ccc(O)cc2)[C@H](O)[C@@H](O)[C@@H]1O`, the call was inactive.

With `CC1(C)O[C@@H]2[C@@H](CO[C@@]3(COS(N)(=O)=O)OC(C)(C)O[C@@H]23)O1`, the compound was classed as inactive.

Consider `C=C(C)C(=O)OCCOCCOCCOC(=O)C(=C)C`, for which the call was inactive.

Take `Cc1ccc(C)o1`: the result was inactive.

Turning to `CCCCCC(=O)CC`, the call was inactive.

With `O=C1CCCC=CCCCCCCCCCC1`, the AC50 is 18.4 µM (active).

For the compound `C=C(C)C(=O)OCCOC1CC2CC1C1C=CCC21` (stereo not drawn), the compound was called inactive.

In the case of `C=COCCOCCOC=C`, the call was inactive.

With `CCC1(C)NC(=O)NC1=O` (stereo not drawn), the compound was called inactive.

For `CCc1ccc(O)cc1`, the compound was classed as inactive.

As for `CCCCCCCCC=CCCCCCCCC1=NCCN1CCO`, the compound was classed as inactive.

The target of another experiment is Steroid hormone receptor ERR1 (Homo sapiens) (UniProt P11474). In words: ATG_ERRa_TRANS: Attagene TRANS-FACTORIAL HepG2 Assay for human Estrogen-Related Receptor alpha (ERRa) (AID 2282971; active = hit-call score of the fitted dose curve at least 0.9, where 1 is the maximum). The note with it: HepG2 Attagene TRANS reporter, ERRa transactivation. In a few lines: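 Reporter transcript induction was quantified by RT-PCR and capillary electrophoresis of FAM-labelled, HpaI-cut products after 24 h treatment of HepG2 cells carrying transiently transfected GAL4-UAS reporter units and an exogenous ERRa-Gal4 fusion; activity scored as increase over DMSO.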
Steroid hormone receptor ERR1 (Homo sapiens), sequence (P11474 whole entry, looked up, the tested form may be a part): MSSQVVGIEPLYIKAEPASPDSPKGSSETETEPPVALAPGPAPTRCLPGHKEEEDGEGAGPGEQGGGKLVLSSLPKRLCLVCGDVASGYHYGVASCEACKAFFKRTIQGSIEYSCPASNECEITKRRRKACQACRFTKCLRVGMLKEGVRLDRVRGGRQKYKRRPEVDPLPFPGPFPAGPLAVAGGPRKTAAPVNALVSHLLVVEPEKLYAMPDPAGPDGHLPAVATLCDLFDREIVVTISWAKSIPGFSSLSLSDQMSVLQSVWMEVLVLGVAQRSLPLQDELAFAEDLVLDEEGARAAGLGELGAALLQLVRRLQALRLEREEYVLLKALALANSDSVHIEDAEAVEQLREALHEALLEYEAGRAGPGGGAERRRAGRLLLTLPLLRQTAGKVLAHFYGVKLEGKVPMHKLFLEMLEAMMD
Turning to `CCCCCCCCCCCCCC(=O)OCC(O)CO` (stereo not drawn), the result was inactive.

On to `COc1ccc(CCN2CCC(Nc3nc4ccccc4n3Cc3ccc(F)cc3)CC2)cc1`, for which the compound was classed as inactive.

For `COCCc1ccc(OCC(O)CNC(C)C)cc1` (stereo not drawn), the compound was classed as inactive.

On to `Cc1occc(=O)c1OC(=O)C(C)C`, for which the result was inactive.

For `COC(C)(C)CCCC(C)CC=O` (stereo not drawn), the compound was called inactive.

With `CS(=O)(=O)c1ccc(Cl)cc1`, the result was inactive.

In the case of `CCCCCCOC(=O)C(C)C`, the result was inactive.

Consider `COC(=O)c1cccnc1`, for which the compound was called inactive.

As to `C=C(C)C(=O)OCCOC1CC2CC1C1C=CCC21` (stereo not drawn), the result was inactive.

Consider `CCCCCCCCC=CCCCCCCCC1=NCCN1CCO`, for which the outcome was inactive.
